In the library only some 2.5% were active in any assay of this set; here they are far more common.
Pol kappa inh: DNA polymerase kappa (human) inhibition; Potency, µM (titrated, usually from 107 µM), for inactives: at the top dose activity, negative = inhibition, hits mostly inhibitors; Q9UBT6; purified Pol kappa, fluorescent DNA synthesis assay, 10 min; hit rate 0.53% among 400,000; note: % is set by controls: 0 for no effect and ±100 for the full control effect
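Kinetic fluorescence screen: compound preincubated 15 min RT with 10 nM enzyme; 50 nM substrate (final) initiates; reads at 0/10 min.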
L3MBTL1 block: blocks human L3MBTL1; Q9Y468; AlphaScreen L3MBTL1–H3K9me1 peptide binding; Potency, µM (series often up to 57.1 µM), for the others: at the top dose activity, negative = inhibition, actives largely listed as inhibitors; hit rate 0.66% among 230,000; AID 485360; note: % is set by controls: 0 for no effect and ±100 for the full control effect; nearly all actives have a fitted effect of over 60% in size
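AlphaScreen proximity signal between nickel-chelate acceptor and streptavidin donor beads (final 10 ug/mL) reports binding of 50 nM L3MBTL1 to 75 nM biotin-H3 K9me1 peptide; complex incubated with compounds 30 min at room temperature; cefsulodin titration as control.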
POLH inh: inhibitors of human DNA polymerase eta; hit rate 1.2% among 390,000; Q9Y253; recombinant Pol eta, fluorescent DNA replication assay; Potency, µM (series often up to 114 µM), for inactives: top-dose activity change, negative = inhibition, most hits filed as inhibitors; AID 588591; note: % is set by controls: 0 for no effect and ±100 for the full control effect
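Pol eta at 10 nM preincubated with compounds 15 min at room temperature; reaction started with fluorescent substrate (50 nM final) and read kinetically at 0 and 10 min.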
POLB inh: DNA polymerase beta (human) inhibition; P06746; Pol beta primer extension/strand displacement, fluorescence kinetic; Potency, µM (highest dose often 114 µM), without a hit: top-dose activity change, negative = inhibition, most hits filed as inhibitors; hit rate 1.3% among 340,000; AID 485314; note: % is set by controls: 0 for no effect and ±100 for the full control effect
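Pol beta (10 nM) and compounds were preincubated 15 min at room temperature, then 50 nM substrate (final) started primer extension/strand displacement. Reads were taken at 0 and 10 min; concentration-response data were fitted to a four-parameter Hill equation.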
APEX1 inh: APE1 (human) endonuclease inhibition; recombinant APE1, TAMRA/BHQ-2 abasic DNA cleavage fluorescence; P27695; Potency, µM (series often up to 65.8 µM), for inactives: at the top dose activity change, negative = inhibition, usual class: inhibitors; AID 2517; hit rate 0.35% among 350,000;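 note: plate controls were vehicle for no effect and reference inhibitor for full effect; nearly all actives have a fitted effect of over 55% in size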
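Compound pre-exposure to 0.75 nM APE1, 15 min at ambient temperature. Reaction initiated with 50 nM TAMRA/BHQ-2 THF substrate, read immediately in kinetic mode, 525 nm excitation, 598 nm emission.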
POLI inh: blocks human DNA polymerase iota activity; hit rate 1% among 390,000; Potency, µM (top dose mostly 115 µM), for the others: at the highest dose activity, negative = inhibition, hits mostly inhibitors; Pol iota fluorescent replication assay, 10 min; Q9UNA4; AID 588590
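Pol iota at 10 nM preincubated 15 min with compounds at room temperature; reaction started with fluorescent substrate, 50 nM final. Fluorescence read kinetically at 0 and 10 min; buffer-only wells as negative control.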
Starred values were filed as active, the others as inactive; ? = inconclusive; . = no result shown; ! = not confirmed by another sample; [ ] = dose if it differs, or a comment. Calls come from the whole dose curve; as a rule, active = well fitted curve in the direction sought with a large enough effect; inconclusive = small, poorly fitted or top-dose-only effect, or another doubt; inactive = no such curve, though single readings can be large; an effect the other way counts as inactive or inconclusive. Potency is the fitted concentration of half-maximal effect.

SMILES | Pol kappa inh | L3MBTL1 block | POLH inh | POLB inh | APEX1 inh | POLI inh
C=CCn1c(NS(=O)(=O)c2ccccc2)c(S(=O)(=O)c2ccc(C)cc2)c2nc3ccccc3nc21 | 4.8% | 3.55µM* | 89.1µM* | ? | 5.1% | 3.16µM*
CC(/C=C/c1ccco1)=N\NC(=O)c1cc(C)[nH]n1 | ? | ? | 79.4µM* | 20µM* | -5.8% | 17.8µM*
COc1ccc(OC)c(CNC(=O)c2ccc(N3Cc4ccccc4Oc4ncccc43)s2)c1 | -2.7% | . | -14.0% | 0.2% | . | -0.3%
Nc1nccnc1C(=O)OCC(=O)NCCc1ccc(S(N)(=O)=O)cc1 | -21.4% | -21.9% | ? | . | 9.6% | 22.4µM*
Cc1ccc(C(=O)OCc2nc3ccsc3c(=O)[nH]2)o1 | -14.3% | -3.5% | 19.6% | . | -2.4% | ?
O=c1cc(-c2ccccc2Cl)oc2c(NS(=O)(=O)c3cc(Cl)cc(Cl)c3O)ccc(O)c12 | ? | -23.0% | 31.6µM* | 44.7µM* | 0.2%[50.4 µM] | 39.8µM*
C=CCSc1ncccc1C(=O)O | -10.7% | 2.8% | -17.7% | 0.1% | ? | 100µM*
CCO[C@H]1OC(C(=O)NCc2ccccc2)=C[C@@H](c2cn(C(C)=O)c3ccccc23)[C@@H]1CCCO | -6.3% | 5.2% | -23.5% | 1.0% | -0.6% | 15.3%
CCOC(=O)c1ccc(N2C(=O)Cc3cc(OCC)c(OCC)cc3C2c2ccccc2)cc1 (stereo not drawn) | 3.0% | . | -18.7% | 0.7% | . | -0.8%
O=C(COc1ccccc1F)OCc1cc(=O)n2nc(-c3cccs3)sc2n1 | -15.6% | . | -28.5% | 31.6µM* | . | ?
COc1ccccc1NC(=O)CCNS(=O)(=O)c1ccc2[nH]c(=O)oc2c1 | ? | . | 25.1µM* | -10.4% | 6.4% | ?
CN(C)c1ccc(-c2cncnc2Nc2ccccc2)cc1 | -3.5%[60.1 µM] | . | . | . | 7.1% | .
COc1cc(/C=N/NC(=O)c2ccncc2)cc(OC)c1OC | -4.5% | -1.2%[2.29 µM] | -6.6% | -25.7% | 13.6% | 10.5%
OC(COc1ccc(C2C=CCC2)cc1)CN1CCCCC1 (stereo not drawn) | 1.8% | -4.1% | 5.5% | 35.6% | 0.7% | ?
Cc1nnc(N/N=C\c2ccc(-c3cccc(C(=O)O)c3)o2)n1N | ? | ? | ? | ? | ? | 2.51µM*
Cc1c(OCC(=O)NC(Cc2ccc(Cl)cc2)C(=O)O)ccc2c3c(c(=O)oc12)CCC3 (stereo not drawn) | 15.4% | -1.7% | -4.6% | 1.3% | 68.7% | -1.5%
Cc1ccccc1-c1nnn(CC(=O)NC(=O)NC2CCCC2)n1 | -5.8% | 1.1% | -15.7% | . | 36.5% | 5.5%
O=C(CCN1CCN(c2ccccc2)CC1)N/N=C/c1ccc([N+](=O)[O-])o1 | -7.3% | -1.7% | ? | 70.8µM* | -0.8% | ?
CCOC(=O)c1[nH]c(C)c(CCC(=O)Nc2ccccc2OCC)c1C | -13.7%[60.1 µM] | . | 1.0% | -6.9% | . | -11.4%
CCOc1cc2c(C#N)c(N(CC)CC)nc(N)c2c(N)n1 | -4.7% | . | -15.9% | . | . | 10µM*
Cc1ccccc1NC(=O)Cn1nc(-c2ccc(F)cc2)c2cnc3ccccc3c21 | 17.5% | . | -10.3% | -8.2% | . | 25.6%
COc1cc2ccc(=O)oc2cc1OCC(O)C(C)(C)O (stereo not drawn) | ? | . | -4.3% | 35.5µM* | ? | ?
CCCCCCn1cnc2c(c1=O)c1nc3ccccc3nc1n2/N=C/c1ccco1 | -17.5% | -2.4% | ? | 44.7µM* | -4.5% | ?
O=C(O)CN(CC(=O)O)Cc1cc2c(-c3ccccc3C(=O)O)c3cc(CN(CC(=O)O)CC(=O)O)c(=O)cc-3oc2cc1O | 7.08µM* | . | . | . | . | .
COc1ccc([N+](=O)[O-])cc1NC(=O)C(C)Sc1nc(-c2ccccc2)cs1 (stereo not drawn) | -17.5% | -0.6% | -3.0% | 4.8% | 26.7% | 149.4%
Cc1c(NC(=O)c2ccc3c(c2)C(=O)N(Cc2ccco2)C3=O)cccc1C(=O)O | ? | . | 31.6µM* | ? | -5.3% | ?
CC1=Nc2ccccc2/C1=C/c1c(N)n2c(S(=O)(=O)C(C)C)nsc2nc1=O | -20.7% | . | ? | -15.9% | 24.9% | 49.9%

Compound activity as filed in PubChem BioAssay.
